Laboratory results published in PubChem BioAssay AID1274 (Emory University Molecular Libraries Screening Center, 2008).
Among all 220,000 compounds or so, about 1,100 (0.5%) were called active.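 The calls were made as follows: active = inhibition above about 30% (limit read from the data); inactive = the rest.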 The sample as a whole holds a higher share of actives than the screen did.

Target: Neutrophil cytosol factor 1 (Homo sapiens) (UniProt P14598)
Test: p47phox/p22phox peptide binding inhibitors, primary screen, biochemical, uHTS, NADPH oxidase regulatory subunit (AID 1274);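 also: 0% = p47phox with labelled peptide and 100% = labelled peptide alone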
Details: fluorescence polarization, 2 h, at 24.7 µM, hits give high values

Sequence of Neutrophil cytosol factor 1 (Homo sapiens) (P14598 whole entry, looked up): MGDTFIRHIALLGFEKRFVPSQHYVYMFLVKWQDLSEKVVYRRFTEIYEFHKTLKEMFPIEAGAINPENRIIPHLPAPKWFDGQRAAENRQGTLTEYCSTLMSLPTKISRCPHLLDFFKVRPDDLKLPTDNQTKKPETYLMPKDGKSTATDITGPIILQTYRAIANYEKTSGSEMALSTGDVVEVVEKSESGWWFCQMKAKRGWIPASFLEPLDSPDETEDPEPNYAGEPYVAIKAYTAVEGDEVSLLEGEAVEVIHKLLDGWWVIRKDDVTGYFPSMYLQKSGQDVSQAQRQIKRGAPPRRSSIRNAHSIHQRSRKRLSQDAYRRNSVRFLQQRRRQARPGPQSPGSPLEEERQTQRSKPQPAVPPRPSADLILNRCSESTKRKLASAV

inhibition, active:
CCN1CCN(CCNC(=O)c2ccc(/C=C3/Sc4ccccc4N(Cc4cccc(C)c4)C3=O)cc2)CC1 102%
CSc1sc(C)cc1C1C(C#N)=C(N)N(c2cccnc2)C2=C1C(=O)CCC2 (configuration not stated) 40.6%
O=C(CCc1ccccc1)Nc1ncc([N+](=O)[O-])s1 41.8%
CCOC(=O)C1CCN(c2ncnc3c2oc2ccc(Br)cc23)CC1 48.6%
Cc1cc(C)c2nc3nc(C)cc(C)c3c(N)c2c1 35.3%
CC1=C/C(=N\OS(=O)(=O)c2ccccc2)C=CC1=O 53.2%
CCOc1cc(NC(=O)c2ccco2)c(OCC)cc1NC(=O)COc1ccccc1 35.5%
COc1cc(OC)c(OC)cc1/C=N/Nc1ncnc2c1[nH]c1ccc(C)cc12 34.2%
COC(=O)c1nc2n(n1)C(c1ccc([N+](=O)[O-])cc1)C(C(=O)Nc1ccc(Cl)cc1)=C(C)N2 (configuration not stated) 35.3%
O=[N+]([O-])c1ccc(N=Cc2c(O)ccc3ccccc23)cc1 64.5%
CCCCN=C1C([N+](=O)[O-])=CC=C2C1=NC1(CCCCC1)N2O 103%
Cc1ccnc(NS(=O)(=O)c2ccc(NC(=O)c3ccc(S(=O)(=O)N(C)C)cc3)cc2)n1 93.9%
CC(CNS(=O)(=O)c1ccc(Br)cc1)CN(C)C (configuration not stated) 92%
CCN(CC)CC(=O)c1c[nH]c2ccc(OC)cc12 68.2%
O=c1[nH]n(-c2ccc([N+](=O)[O-])cc2)c(=O)c2ccccc12 43.7%
Cc1nc2nc(C)c(CCC(=O)N3CCN(c4ccccc4)CC3)c(C)n2n1 37.8%
O=c1[nH]c2ccccc2n2c(-c3ccccc3)nnc12 69.6%
COc1ccc(OC)c(NC(=O)CCN2CCC(C)CC2)c1 43.5%
COc1ccccc1C1/C(=C(/O)c2ccc(OC(C)C)cc2)C(=O)C(=O)N1c1cc(C)on1 (configuration not stated) 54.4%
O=C1/C(=C/c2cccs2)SC(=S)N1C1CCS(=O)(=O)C1 (configuration not stated) 136%

inhibition, inactive:
CCOc1ccc(C(=O)NCCCN2CCCC2=O)cc1 -1.06%
COc1ccc(C2(CNC(=O)Cc3ccc(OC)c(OC)c3)CCCC2)cc1 10.1%
CC(C)(C)C(=O)OCc1nc(-c2ccc(O)c(O)c2)cs1 -9.67%
CCN(CC(=O)NCCc1ccccc1)S(=O)(=O)c1ccccc1 -6.19%
COc1ccc2oc(N)c(C=O)c(=O)c2c1 -6.85%
CCOc1ccc(-n2c(O)c(/C=N/Nc3nc(C)cc(C)n3)c3ccccc3c2=O)cc1 -10.2%
CC1Cc2ccccc2N1C(=O)CSc1nc2ccccc2o1 (configuration not stated) -13.1%
COc1ccccc1C(=O)NN1C(=O)C2C3C=CC(O3)C2C1=O (configuration not stated) -8.76%
CCN(CC)N=Nc1cccc(NC(C)=O)c1 2.47%
COCCN1C=C2C(=O)C(C)(OC(=O)C3CCCC3)C(=O)C=C2C=C1c1ccsc1 (configuration not stated) 0.87%
CC1=NN(C(=O)c2ccccc2Br)C(O)(c2cccnc2)C1 (configuration not stated) 1.24%
O=C(Cc1cccc2ccccc12)Nc1ccc2oc(-c3ccccc3)nc2c1 -10.3%
Oc1ccc(N=Nc2nccs2)c(O)c1 -48.9%
Cc1ccnc(N2CCC(C(=O)NC3CCCCCC3)CC2)n1 -2.85%
O=C(COC(=O)c1ccc(F)cc1F)Nc1ncccn1 -18.8%
O=c1[nH]n2c(=O)c3c([nH]c2c1N=Nc1ccccc1)CCC3 5.2%
O=C(CSc1ccc2nnc(-c3ccccc3)n2n1)N1CCCc2ccccc21 9.14%
CC(=O)Nc1nc(C)c(-c2csc(Nc3ccc(S(N)(=O)=O)cc3)n2)s1 -21.6%
O=P(O)(CN1CCCCCC1)C1Cc2ccccc2C1 -16.2%
O=C(Nc1ccccc1N1CCOCC1)c1csc2c1CCCC2 -2.28%
CCOc1ccc(-n2c(O)c(/C=N/Nc3nnc(C)c(=O)[nH]3)c3ccccc3c2=O)cc1 -44.3%
CCOC(=O)N1CCN(CCC(=O)Nc2cc(OC)ccc2OC)CC1 3.79%
COc1ccc(Nc2nc(N)nc(CSC(=S)N3CCC(C)CC3)n2)cc1 -5.99%
CCc1ccc(NC(=O)CN2C(=O)CSC2=O)cc1 1.09%
c1csc(-c2nnc(COc3ncnc4sccc34)o2)c1 -9.61%
CSC1=NC2(C)CCCCC2C12C=CC(=O)C=C2 (configuration not stated) 12.3%
COc1ccc(C(=O)O/N=C(\N)Cc2ccc(Cl)cc2Cl)cc1OC -5.94%
Cc1cc(N2C(=O)C(=O)/C(=C(/O)c3ccc(Cl)cc3)C2c2cccc(Br)c2)no1 (configuration not stated) -12.5%
Cc1ccc(OCC(=O)Nc2ccc(S(=O)(=O)Nc3ccccn3)cc2)cc1 5.31%
C=CCOc1c(Br)cc(/C=N\n2nnnc2N)cc1OC 2.05%
COCCN1C(=O)N[C@@H](CCc2ccccc2)[C@H](C(C)=O)[C@H]1C -14.3%
Cc1nnc(NC(=O)CSc2nccn2-c2cccc(C)c2C)s1 -2.14%
CN(C)C(CNC(=O)Cc1ccc([N+](=O)[O-])cc1)c1ccccc1 (configuration not stated) -9.03%
COc1ccc(COCC(O)CN2CCC(C(N)=O)CC2)cc1 (configuration not stated) -6.99%
Cc1cc(C)cc(OCC(=O)Nc2ccc(S(=O)(=O)Nc3ccccn3)cc2)c1 -4.16%
COc1cc(OC)cc(-c2nc3nc(C)c(CCC(=O)NCc4ccco4)c(C)n3n2)c1 -14.7%
CC1(C)CC(=O)C=C(N2CCCC2)C1 -17.5%
Fc1ccccc1Cn1cnc(NC(=S)NCCc2ccccc2)n1 5.03%
CCNC(=O)COC(=O)CCNC(=O)c1cccc(C)c1 -7.35%
Cc1cc(-c2nc(C)c(-c3nnc(SCC(=O)Nc4ccccc4)n3C)s2)no1 -5.21%
COc1ccc(NC(=O)CCN2CCCC2)c(OC)c1 -2.15%
CC(=O)c1c(N)n(C)c(=O)n(C)c1=O -3.86%
S=c1[nH]nc(Nc2ccccc2)s1 6.03%
O=C(Nc1ccc(Br)cn1)C1CCN(S(=O)(=O)c2cccs2)CC1 -5.24%
NC(N)=N/N=C/c1ccc(Cl)c([N+](=O)[O-])c1 3.52%
COc1cc(C(F)(F)F)nc2c(Br)c(C(C)(C)C)nn12 7.7%
O=C(NCc1ccccn1)c1c(O)c2c([nH]c1=O)CCCC2 -12.3%
Cn1c(SCC(=O)OC2CCCCC2)nnc1-c1ccc(S(=O)(=O)N2CCCC2)cc1 -1.77%
Nc1nnnn1/N=C/c1cccs1 -3.56%
Cc1ccc(S(=O)(=O)N(c2cccc(C)c2)C2CCS(=O)(=O)C2)cc1 (configuration not stated) -5.65%
COc1ccccc1C1/C(=C(/O)c2ccc(C)cc2)C(=O)C(=O)N1Cc1ccco1 (configuration not stated) -0.55%
NC(=O)N1CCc2ccccc21 3.78%
COc1ccc(-c2noc(-c3cccc(OC)c3OC)n2)cc1OC -9.37%
NC(=O)NC(=O)CSc1nc2cc([N+](=O)[O-])ccc2n1-c1cccc(C(F)(F)F)c1 -1.12%
COC(=O)CN1C(=O)N/C(=C/c2ccc(OC)c(C)c2OC)C1=O 5.97%
Oc1ccc(N2CCN(C(=S)NCc3ccccc3)CC2)cc1 -4.47%
CCOc1cc(NC(=S)NCc2ccco2)c(OCC)cc1NC(=O)c1ccco1 4.63%
C=CCC1(C#N)C(=S)NC(C)=C(C(=O)OCC)C1c1ccccc1 (configuration not stated) -0.89%
C=CCN1CC(C)/C(=N\O)CC1C (configuration not stated) -0.6%
CS(=O)(=O)N1CCc2cc(C(=O)Nc3ccccc3)ccc21 -4.32%
O=c1[nH]c2cccnc2n1-c1ccc([N+](=O)[O-])cc1 3.76%
Cc1ccc(C)c(CSc2nc(-c3ccco3)nc3c2c(=O)n(C)c(=O)n3C)c1 -1.58%
Nc1c(NCCc2ccccc2)c2ccccc2oc1=O -7.7%
CCOC(=O)C1(S(=O)(=O)c2ccccc2)CCN(Cc2ccccc2)CC1 -0.94%
COCCOC(=O)C1=C(C)Nc2nc(C)nn2C1c1ccccc1 (configuration not stated) -2.35%
O=C(CN1C(=O)/C(=C\c2ccc(C(F)(F)F)cc2)Sc2ccccc21)NCc1ccco1 -2.69%
CCC1(C)Cc2c(sc3nc(SC)[nH]c(=O)c23)CO1 (configuration not stated) -0.95%
Cc1ccnc(Nc2nc3ccccc3s2)n1 -4.23%
COC(=O)[C@H](Cc1ccccc1)NC(=O)Nc1ccc(OC)cc1 -13.5%
CCC(=O)Nc1cccc(NC(=O)CSc2nnc(-c3ccc(NS(C)(=O)=O)cc3)n2C)c1 -16.1%
O=c1ccnc(Nc2ccc(Cl)cc2)[nH]1 -15.2%
Cc1c(C(=O)OC(C)C)sc(NC(=O)c2cccnc2)c1C#N -54.3%
CCn1cc(C(=O)NCCCN2CCCCCC2)c(=O)c2cc(S(=O)(=O)N3CCc4ccccc4C3)ccc21 -1.11%
O=C(Nc1ccccc1)O/N=C1/CCCc2occc21 -10.7%
Cc1ccc2c(CC(=O)NCc3cccs3)coc2c1 -14.7%
O=C1/C(=C/c2coc3ccc(O)cc3c2=O)SC(=S)N1c1ccccc1 -31.6%
Cc1ccc(O)c(NC(=S)NC(=O)COc2ccc(Br)cc2)c1 -10.4%
